Measurements published in PubChem BioAssay.
Values without a mark were called inactive. How the calls were made is not given here.

Each compound was assayed against Pantothenate synthetase (Mycobacterium tuberculosis (strain ATCC 25618 / H37Rv)) (UniProt P9WIL5) (assay: Coupled enzyme confirmation of inhibitors against recombinant Mtb PanC (AID 375;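 further: 0% = full reaction with vehicle and 100% = no enzyme background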)). Conditions: coupled enzyme assay; at 10 µM, hits give high values.
Pantothenate synthetase (Mycobacterium tuberculosis (strain ATCC 25618 / H37Rv)), sequence (P9WIL5 whole entry, looked up): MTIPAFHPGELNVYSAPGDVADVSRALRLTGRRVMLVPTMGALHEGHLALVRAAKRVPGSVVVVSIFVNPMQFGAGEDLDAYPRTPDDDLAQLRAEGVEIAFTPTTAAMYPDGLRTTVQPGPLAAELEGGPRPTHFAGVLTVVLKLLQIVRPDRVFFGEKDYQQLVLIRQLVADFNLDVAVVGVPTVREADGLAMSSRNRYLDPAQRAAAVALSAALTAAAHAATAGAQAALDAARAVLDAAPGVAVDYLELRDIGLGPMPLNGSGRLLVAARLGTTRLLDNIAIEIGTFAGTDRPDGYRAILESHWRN

Compound | inhibition [%]
Cc1nc(SCC(=O)Nc2cc(C)on2)c2c3c(sc2n1)CCCC3 | 4
CCn1c(=O)cc(SCC(=O)N2CCOCC2)c2ccccc21 | 11
COc1ccc(CNC(=O)c2cc(-c3ccc(OC)c(OC)c3)on2)cc1 | 3
C/C(Cl)=C\Cn1c(Nc2ccc(C)cc2)nc2c1c(=O)n(C)c(=O)n2C | 3
CCCC(=O)Nc1ccccc1NC(=O)CN(C)S(=O)(=O)c1ccc(C)cc1 | 2
CCn1c(Cc2ccccc2)nnc1SCC(=O)Nc1cc(C)on1 | 0
OCCN(CCO)c1nc(N2CCCCC2)c2nc(N(CCO)CCO)nc(N3CCCCC3)c2n1 | 0
CC1(C)CC(=O)c2cc(OCC(=O)N3CCN(c4ccccc4F)CC3)ccc2O1 | 6
CC(=O)N(C)C1(c2nnnn2CCOC(=O)Nc2ccc(Cl)cc2)CCCCC1 | 0
CC(=O)Nc1ccc(S(=O)(=O)NCC(C)NS(=O)(=O)c2ccc(NC(C)=O)cc2)cc1 (centres undefined) | 2
N#CC1=C(N)n2c(s/c(=C\c3ccco3)c2=O)=C(C#N)C1c1ccco1 (centres undefined) | 0
Cc1ccc(N2C(=O)c3ccccc3C2O)nc1 (centres undefined) | 1
CC(C)OC(=O)CSc1nnnn1-c1ccc2c(c1)OCCO2 | 2
COc1cc(CN2CCC(C(=O)NC3CCCC3)CC2)ccc1O | 0
Cn1c(=O)c2ncn(CC(=O)NCCOc3ccccc3)c2n(C)c1=O | 0
c1ccc(-c2nnc(-c3ccco3)n2-c2ccccc2)cc1 | 0
CC1CCN(CCc2nc3cc(NS(=O)(=O)c4ccc(F)cc4)ccc3n2C)CC1 | 5
COc1ccccc1C(=O)OCn1nnc2ccccc2c1=O | 0
COc1ccc(-c2cc(C(F)F)n3ncc(C(=O)NCC4CCCO4)c3n2)cc1 (centres undefined) | 4
CCOC(=O)c1c(NC(=O)c2ccoc2C)sc2c1CCC2 | 7

Compound | inhibition [%]
Cc1nnc(SCC(=O)NC(C)(C)C)n1CCc1ccccc1 | 0
COc1ccc(-c2noc(CCCOc3ccccc3)n2)cc1OC | 7
CCCC(=O)Nc1ncnc2c1ncn2[C@@H]1O[C@@H]2COP(=O)(O)O[C@H]2[C@H]1OC(=O)CCC | 0
O=C(CN1CCN(c2ncc(C(F)(F)F)cc2Cl)CC1)Nc1ccc2c(c1)OCO2 | 0
O=C(c1cc2cc(Cl)cc(Cl)c2oc1=O)N1CCOCC1 | 0
COc1cc2c(cc1OC)C(c1cccnc1)CC(=O)N2 (centres undefined) | 5
COc1ccc(C(=O)N2CCN(c3nc4cc(C)ccc4cc3C#N)CC2)c(OC)c1 | 0
CCCN(CCC)CCNC(=O)c1cc2c(=O)n(C)c3ccccc3c2n1C | 0
CC(C)(C)c1cc(NS(=O)(=O)c2ccc3c(c2)OCCO3)on1 | 0
O=C1CCc2cc(S(=O)(=O)N3CCC(C(=O)Nc4nccs4)CC3)ccc2N1 | 4
CC(C(=O)N1c2ccc(F)cc2CCC1C)N1C(=O)c2ccccc2C1=O (centres undefined) | 5
CCn1cc(C2=NOC(C(=O)Nc3cc(C)nn3-c3ccccc3)C2)c(C)n1 (centres undefined) | 0
O=C(CN1C(=O)CC(c2ccco2)Sc2ccccc21)Nc1ccc2c(c1)OCCO2 (centres undefined) | 3
COc1cc(-n2nc(C)c3c2OC(N)=C(C#N)C3c2ccccc2)c(Cl)c(Br)c1O (centres undefined) | 9
CCOC(=O)c1ccccc1NC(=O)c1ccc(NS(C)(=O)=O)cc1 | 0
c1ccc(N2CCN(Cc3cn4cccnc4n3)CC2)cc1 | 3
Cc1ccc2oc(-c3ccccc3C(=O)O)cc(=O)c2c1 | 13
CCOC(=O)c1[nH]nc(-c2c(O)cc(C)cc2O)c1-c1csc(C)n1 | 0
COC(=O)C1=C(C)Nc2ncnn2C1c1ccco1 (centres undefined) | 0
